The values below come from PubChem BioAssay.

Assay [1] in a line: sensitizers of A549 cells to miR-34 induction, primary screen, imaging, A549 dox-inducible miR-34, nuclei and caspase counts (AID 1347080). Note: test concentration not given here. Particulars: A549 miR-34 inducible, Hoechst nuclei count, 48 h.
Assay [2] is described as follows: survival rescue of mitochondrial mutant cells in low glucose, primary screen, MELAS cybrids, Rieske KO mouse fibroblasts, CellTiter-Glo (AID 1508586;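 active = mean z-score across replicates of 1.96 or higher in either the MELAS or the Rieske mutant cell line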;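 note: test concentration not given here; z relative to plate mean and SD of compound and empty wells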). (In general: ATP-based viability assays read luminescence as a measure of living cells.)
Assay [3] can be described thus: viability rescue of complex I mutant cybrids, primary screen, cell-based, galactose medium, ATP luminescence (AID 1645843;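 active = z-score of at least 1.8 in each of two replicates, scored against plate mean and spread of sample wells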;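 note: positive z means more ATP and so rescue of galactose-driven cybrid death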). Particulars: complex I mutant cybrid cells, 72 h, stronger effect = higher value.
The mark [4] stands for this setting: stronger effect = lower value, cell number ratio, induced over uninduced.
The mark [5] stands for this setting: measured here: relative caspase fold change +Dox/-Dox.
[6] abbreviates: measured here: total cells with miR-34 induction, stronger effect = lower value.
Where [7] appears, read: measured here: total cells without miR-34 induction.
Setting [8] is: MELAS cybrid survival, CellTiter-Glo 48 h, stronger effect = higher value.
The mark [9] stands for this setting: Rieske KO mouse fibroblast survival, CellTiter-Glo 72 h.

Each structure is given as a SMILES string. “And” between values parts separate entries of the source, which are not always exact repeats. Identical values can stand only once. The source made the active and inactive calls.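 Rule for the calls, unless noted: active = compounds whose cell count with miR-34 switched on is under 0.7 times the count with it off; inactive = the rest.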

As to `Cc1nc2ccc(CN(C)c3ccc(C(=O)NC(CCC(=O)O)C(=O)O)s3)cc2c(=O)[nH]1` (stereo not drawn), the fold change in assay [1] (setting [4]) was 1.21 (inactive) and 1.1 (inactive); in assay [1] (setting [5]) it was 1.12 and 0.742. The cell count in assay [1] (setting [6]) is 1780 and 1710; in assay [1] (setting [7]), 1470 and 1560. In addition, the z-score in assay [2] (setting [8]) is -0.603 (inactive); in assay [2] (setting [9]) it was -0.121; in assay [3], -1.03 (inactive).

With `Cc1nn(C)cc1-c1ccnc(NCc2nc(Cc3ccccc3)no2)n1`, the fold change is 0.883 (inactive) in assay [1] (setting [4]) and 1.22 in assay [1] (setting [5]). Moreover, the cell count in assay [1] (setting [6]) is 8680; in assay [1] (setting [7]), 9840. Besides, the z-score was -0.288 (inactive) in assay [2] (setting [8]), -0.167 in assay [2] (setting [9]) and -0.52 (inactive) in assay [3].

On to `CN(CCc1ccccn1)C(=O)c1ccc2sc(N)nc2c1`, for which the values for the fold change in assay [1] (setting [4]) and in assay [1] (setting [5]) were 0.88 (inactive) and 0.927, respectively. Further, the cell count in assay [1] (setting [6]) came to 8380; in assay [1] (setting [7]) it was 9520. For the same compound, the z-score was 0.048 (inactive) in assay [2] (setting [8]), -0.377 in assay [2] (setting [9]) and -0.435 (inactive) in assay [3].

Take `Cc1ccc(Sc2cccc3nc(N)nc(N)c23)cc1`: the fold change was 1.07 (inactive) in assay [1] (setting [4]) and 0.775 in assay [1] (setting [5]). Besides, the cell count in assay [1] (setting [6]) turned out to be 3810; in assay [1] (setting [7]), 3570. In addition, the z-score was 0.0344 (inactive) in assay [2] (setting [8]), 0.646 in assay [2] (setting [9]) and -2.52 (inactive) in assay [3].

Consider `O=S(=O)(O)CCCN1CCOCC1`, for which the fold change was 0.928 (inactive) in assay [1] (setting [4]) and 0.665 in assay [1] (setting [5]). Further, the cell count in assay [1] (setting [6]) was determined as 8750; in assay [1] (setting [7]) it was 9420. For the same compound, the results for the z-score in assay [2] (setting [8]), in assay [2] (setting [9]) and in assay [3] were 0.595 (inactive), -0.353 and 0.105 (inactive), respectively.

As for `Cc1nsc(NC(=O)NCc2ccccc2-n2ccnc2C)n1`, the fold change is 0.866 (inactive) in assay [1] (setting [4]) and 1.23 in assay [1] (setting [5]). Also, the cell count in assay [1] (setting [6]) came out at 9020; in assay [1] (setting [7]) it was 10400. The z-score in assay [2] (setting [8]) was 0.0398 (inactive); in assay [2] (setting [9]), -0.281; in assay [3] it was -0.575 (inactive).

In the case of `CC(C)(O)c1ccccc1CCC(SCC1(CC(=O)O)CC1)c1cccc(C=Cc2ccc3ccc(Cl)cc3n2)c1` (stereo not drawn), the fold change was 0.925 (inactive) and 0.834 (inactive) in assay [1] (setting [4]); 1.67 and 2.27 in assay [1] (setting [5]). In addition, the cell count in assay [1] (setting [6]) was 8950 and 7950; in assay [1] (setting [7]), 9680 and 9540. Further, the z-score in assay [2] (setting [8]) was -0.195 (inactive); in assay [2] (setting [9]), -0.136; in assay [3] it was 0.25 (inactive).

Turning to `Cc1ccc2c(C(=O)N(C)C(C)C)cc(-c3cnc(C(C)C)nc3)nc2c1`, the fold change is 0.942 (inactive) in assay [1] (setting [4]) and 1.5 in assay [1] (setting [5]). In addition, the figures for the cell count in assay [1] (setting [6]) and in assay [1] (setting [7]) were 7480 and 7940, respectively. Besides, the values for the z-score in assay [2] (setting [8]), in assay [2] (setting [9]) and in assay [3] were 0.549 (inactive), 0.778 and -0.485 (inactive), respectively.

Take `Cc1cnc(CN(C)C(=O)c2n[nH]c3ccccc23)[nH]1`: the figures for the fold change in assay [1] (setting [4]) and in assay [1] (setting [5]) were 0.891 (inactive) and 1.39, respectively. Also, the cell count in assay [1] (setting [6]) turned out to be 8830; in assay [1] (setting [7]), 9910. Also, the z-score in assay [2] (setting [8]) is 0.305 (inactive); in assay [2] (setting [9]), -0.304; in assay [3] it was -0.445 (inactive).

For `CC(C)n1cc(-c2cc(C(=O)N(C)Cc3cccnc3)c3ccc(F)cc3n2)cn1`, the fold change in assay [1] (setting [4]) was 0.916 (inactive); in assay [1] (setting [5]) it was 1.28. Moreover, the cell count turned out to be 9850 in assay [1] (setting [6]) and 10700 in assay [1] (setting [7]). Moreover, the z-score was -0.603 (inactive) in assay [2] (setting [8]), 1.43 in assay [2] (setting [9]) and -0.355 (inactive) in assay [3].

With `Nc1ccc(CCC(=O)O)cc1`, the fold change in assay [1] (setting [4]) was 0.96 (inactive); in assay [1] (setting [5]) it was 0.255. For the same compound, the cell count turned out to be 9320 in assay [1] (setting [6]) and 9710 in assay [1] (setting [7]). Besides, the values for the z-score in assay [2] (setting [8]), in assay [2] (setting [9]) and in assay [3] were 0.558 (inactive), -0.0102 and 1.27 (inactive), respectively.

In the case of `c1cc(CN2CCN3CCCC3C2)n(-c2nccs2)c1` (stereo not drawn), the fold change in assay [1] (setting [4]) was 0.908 (inactive); in assay [1] (setting [5]) it was 1.4. The cell count in assay [1] (setting [6]) amounted to 8290; in assay [1] (setting [7]), 9130. In addition, the z-score in assay [2] (setting [8]) was 0.256 (inactive); in assay [2] (setting [9]), -0.144; in assay [3], -0.595 (inactive).

On to `O=C(CC1=CCCCC1)NCc1ccon1`, for which the fold change in assay [1] (setting [4]) is 0.939 (inactive); in assay [1] (setting [5]) it was 1.22. Also, the cell count in assay [1] (setting [6]) is 9490; in assay [1] (setting [7]) it was 10100. Further, the z-score is 0.26 (inactive) in assay [2] (setting [8]), -0.5 in assay [2] (setting [9]) and -0.49 (inactive) in assay [3].

On to `O=C(Nc1c[nH]c2ccccc12)c1cc(-c2ccc(F)cc2)n[nH]1`, for which the fold change in assay [1] (setting [4]) is 0.84 (inactive); in assay [1] (setting [5]), 1.42. The figures for the cell count in assay [1] (setting [6]) and in assay [1] (setting [7]) were 7140 and 8510, respectively. The z-score is -0.224 (inactive) in assay [2] (setting [8]), 0.73 in assay [2] (setting [9]) and -0.56 (inactive) in assay [3].

On to `O=C1CCNC(=O)N1`, for which the fold change is 0.882 (inactive) in assay [1] (setting [4]) and 0.303 in assay [1] (setting [5]). Moreover, the cell count in assay [1] (setting [6]) turned out to be 8710; in assay [1] (setting [7]), 9870. The z-score in assay [2] (setting [8]) is 0.298 (inactive); in assay [2] (setting [9]), 0.144; in assay [3], 0.585 (inactive).

Consider `Cc1cc(C(=O)Nc2ccc3c(c2)CC(=O)N3)c(C)o1`, for which the fold change in assay [1] (setting [4]) is 0.929 (inactive); in assay [1] (setting [5]), 1.42. The cell count in assay [1] (setting [6]) amounted to 9120; in assay [1] (setting [7]), 9820. The z-score in assay [2] (setting [8]) was -0.11 (inactive); in assay [2] (setting [9]) it was -0.503; in assay [3], -0.465 (inactive).

On to `O=C1CC(c2ccc(O)cc2)Oc2cc(O)ccc21` (stereo not drawn), for which the values for the fold change in assay [1] (setting [4]) and in assay [1] (setting [5]) were 0.9 (inactive) and 0.718, respectively. For the same compound, the cell count came to 8540 in assay [1] (setting [6]) and 9500 in assay [1] (setting [7]). For the same compound, the z-score in assay [2] (setting [8]) is 0.67 (inactive); in assay [2] (setting [9]), -0.313; in assay [3], 0.305 (inactive).

Turning to `Cn1c(=O)ccc2ccccc21`, the fold change in assay [1] (setting [4]) was 0.892 (inactive); in assay [1] (setting [5]), 0.453. Further, the cell count in assay [1] (setting [6]) worked out at 8490; in assay [1] (setting [7]) it was 9520. Moreover, the z-score in assay [2] (setting [8]) was -0.16 (inactive); in assay [2] (setting [9]), 0.0614; in assay [3], 0.32 (inactive).

For `Cc1ncsc1-c1ccn(CC(=O)Nc2ccnn2Cc2cccs2)n1`, the values for the fold change in assay [1] (setting [4]) and in assay [1] (setting [5]) were 0.798 (inactive) and 1.89, respectively. Moreover, the cell count in assay [1] (setting [6]) was found to be 6540; in assay [1] (setting [7]) it was 8190. Besides, the z-score in assay [2] (setting [8]) is -0.383 (inactive); in assay [2] (setting [9]), -0.375; in assay [3] it was -0.525 (inactive).

Regarding `O=C1CN(C(=O)c2ccncc2)CCN1Cc1ccc2c(c1)OCO2`, the fold change in assay [1] (setting [4]) was 0.914 (inactive); in assay [1] (setting [5]), 1.59. For the same compound, the cell count in assay [1] (setting [6]) amounted to 9040; in assay [1] (setting [7]), 9890. Besides, the z-score is -0.12 (inactive) in assay [2] (setting [8]), -0.568 in assay [2] (setting [9]) and -0.52 (inactive) in assay [3].

For `CC(=O)C=Cc1cn(C)c2ccccc12`, the figures for the fold change in assay [1] (setting [4]) and in assay [1] (setting [5]) were 0.824 (inactive) and 0.579, respectively. Also, the cell count came to 7690 in assay [1] (setting [6]) and 9340 in assay [1] (setting [7]). Besides, the results for the z-score in assay [2] (setting [8]), in assay [2] (setting [9]) and in assay [3] were 1.15 (inactive), 0.123 and 0.49 (inactive), respectively.

Take `Nc1ncccc1OCc1ccccc1`: the fold change in assay [1] (setting [4]) is 0.764 (inactive); in assay [1] (setting [5]), 0.403. In addition, the results for the cell count in assay [1] (setting [6]) and in assay [1] (setting [7]) were 7870 and 10300, respectively. In addition, the z-score in assay [2] (setting [8]) is -0.968 (inactive); in assay [2] (setting [9]), -0.912; in assay [3], -0.165 (inactive).

As for `CN(Cc1nc2ccc(Cl)cc2[nH]1)C(=O)c1n[nH]c2ccccc12`, the results for the fold change in assay [1] (setting [4]) and in assay [1] (setting [5]) were 0.846 (inactive) and 1.41, respectively. Also, the cell count in assay [1] (setting [6]) is 6230; in assay [1] (setting [7]), 7360. Further, the z-score in assay [2] (setting [8]) is -0.529 (inactive); in assay [2] (setting [9]) it was 0.953; in assay [3], 1.46 (inactive).

On to `O=C(O)Cc1cc(=O)[nH]c(=O)[nH]1`, for which the figures for the fold change in assay [1] (setting [4]) and in assay [1] (setting [5]) were 0.898 (inactive) and 0.239, respectively. Moreover, the cell count in assay [1] (setting [6]) is 8760; in assay [1] (setting [7]), 9760. In addition, the z-score in assay [2] (setting [8]) is 0.622 (inactive); in assay [2] (setting [9]) it was -0.242; in assay [3], -0.13 (inactive).
